Screening results: PubChem BioAssay, National Center for Advancing Translational Sciences (NCATS)
The full list was thinned out, with hits kept by preference.
Pf Dd2 growth: Plasmodium falciparum Dd2 growth inhibition; P. falciparum Dd2 growth, SYBR Green, 72 h; 4.3% of 120,000 active; AID 1347417; Potency, µM (highest dose often 28.9 µM), most hits filed as inhibitors; active = well fitted inhibition curve with a large enough effect; note: nearly all actives have a fitted effect of over 65% in size
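Infected erythrocytes (Dd2, 0.3% parasitemia, 2.5% hematocrit final) are added to compound in RPMI-1640/Albumax II medium, grown 72 h at 37C in low oxygen, then lysed with saponin/Triton-X containing SYBR Green and read by fluorescence.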
Hits are given with their value; - = inactive; [ ] = remark or other dose.

SMILES | Pf Dd2 growth
Cc1ccc(OC2CCN(Cc3ccncc3)CC2)c(C(=O)N(C)C2CCOCC2)c1 | -
CCOCC1(C)COc2ccc(C(=O)NCCc3ccccc3)cc2N1 (stereo unspecified) | -
COCCc1nn2c(=O)cc(COC(=O)c3ccc(Br)cc3)nc2s1 | -
CC(C)c1ncc(C(=O)N2CC[C@H](N3CCN(C)CC3)[C@H](CCCO)C2)cn1 | -
Cc1nc2nc(SCC(=O)Nc3ccccc3Cl)nn2c(C)c1Cc1ccccc1 | -
CCn1nccc1C(=O)N1CC(n2cc(C(=O)NCC3CC3)nn2)C1 | -
CCCCC(=O)NC1CCN(c2cn[nH]c(=O)c2)CC1 | 2.82µM
Cc1ccc(NC(=O)c2c(C)oc3ncnc(N4CCCCC4)c23)c(C)c1 | -
Cc1ccc(NC(=O)c2ccc3c(=O)n4nc(Nc5ccccc5C)sc4nc3c2)cc1C | -
Cc1cn2nc(C(=O)Nc3ccc(C)c(F)c3)cc2c(N(C)Cc2ccccc2)n1 | 10µM
Cc1cc(C)n(CC(=O)N2C[C@@H](CO)[C@H](c3ccncc3)C2)n1 | -
COc1ccc(N2CCN(C(=O)c3cn(C)c4ccc(S(=O)(=O)N(C)C5CCCCC5)cc4c3=O)CC2)cc1 | 11µM
CCOc1cc(CNCCSc2nnnn2C)cc(Cl)c1OCc1ccc(Cl)cc1 | -
CC(C)Oc1cccc2c1c(NC(=O)C1CCCO1)nn2Cc1ccccc1 (stereo unspecified) | -
O=C(c1cccs1)N1CCCC(c2noc(COc3ccccc3F)n2)C1 (stereo unspecified) | -
CCCN(c1ccccc1CC)S(=O)(=O)c1ccc2c(c1)CC(C)N2C(=O)C1CC1 (stereo unspecified) | 8.91µM
Cc1noc2c(NCCc3ccccn3)cc(-c3ccc(Cl)cc3)nc12 | -
O=c1[nH]c(C2CCCN(Cc3cccc4ccccc34)C2)nn1-c1ccc(Cl)cc1 (stereo unspecified) | -
O=c1n(Cc2ccccc2Cl)c2ccccc2c2nc(-c3ccccc3)nn12 | -
COc1ccc(-n2nc3c(N4CCCC(C(=O)NCc5ccccc5C)C4)nnc(C)c3c2C)cc1 (stereo unspecified) | -
Cc1cccc(CN2CC[C@@H]3OCC(=O)N(Cc4ccc(O)cc4)[C@H]3CC2)c1 | -
CCOc1ccccc1Nc1nnc(-c2cc3cc(Cl)ccc3oc2=O)s1 | -
CC[C@H]1CN(C(=O)c2ccc(F)cc2)CC[C@H]1CC(=O)NC1CCCC1 | -
O=C(CSC1=Nc2ccccc2C2=NC(CCC(=O)NC3CCCCC3)C(=O)N12)Nc1cccc(C(F)(F)F)c1 (stereo unspecified) | 10µM
COCCn1c(C)cnc1CC1CCN(C(C)=O)CC1 | -
SMILES | Pf Dd2 growth
COc1ccc(N2CCN(Cc3cc(=O)oc4ccc(OC)cc34)CC2)cc1 | -
O=C1NC2(CCNCC2)C(=O)N1CCCc1cccnc1 | -
O=C1NCCCC1C(=O)N1CCC2(CC1)Nc1ccccc1NC2=O (stereo unspecified) | -
Cc1ccc(CNC(=O)C2CCc3nc(N4CCN(C(=O)C(C)C)CC4)sc3C2)o1 (stereo unspecified) | 7.9µM
Cc1ccc(-c2noc(CSc3nnc(Cc4ccccc4)n3-c3cccc(C)c3)n2)cc1 | -
CN1C(=O)c2cccn2CC1CNC(=O)CCc1nc(-c2ccccc2)no1 (stereo unspecified) | -
COC(=O)c1ccc2c(=O)n3nc(Nc4cc(OC)ccc4OC)sc3nc2c1 | -
CC1=C(C(=O)Nc2ccc(Cl)cc2)C(c2ccccc2F)n2nc(SCc3cccc(Cl)c3)nc2N1 (stereo unspecified) | -
CCCc1ccc2oc(C(=O)N(C)CCC3CCCCO3)c(C)c2c1 (stereo unspecified) | 10µM
CCCn1c(CCC(=O)Nc2ccccc2OC)nc2cccnc21 | -[5.79 µM]
CCC(C)NC(=O)Cn1c(=O)n(Cc2ccc(C(=O)NCCCOC)cc2)c(=O)c2ccccc21 (stereo unspecified) | -
COC1CCOC2(CCN(C(=O)c3ccco3)CC2)C1 (stereo unspecified) | -
COCCc1noc(C2CN(C(=O)COc3ccc(F)cc3)C2)n1 | -
COCc1cc(=O)n(CC(=O)Nc2cc(C(F)(F)F)ccc2Cl)c(N2CCOCC2)n1 | -
CCc1ccc(S(=O)(=O)c2cn(C)c3cc(N4CCOCC4)c(F)cc3c2=O)cc1 | -
O=C(c1ccccc1)N1CCCC2(CC(c3cccnc3)=NO2)C1 (stereo unspecified) | -
CNC(=O)[C@@H]1C[C@H](Oc2ccccc2)CN1C(=O)CCC1CCCC1 | -
O=C(O)CCC(=O)N1CCCC2(Cc3ccccc3N(C(=O)C3CCCC3)C2)C1 (stereo unspecified) | -
CN(C)C(=O)C1CCN(C(=O)N2CC3CC(C2)[C@H]2CCCC(=O)N2C3)CC1 (stereo partly specified) | -
CCc1ccc(NC(=O)Cn2c(=O)c(CNc3ccccc3)cc3cc(OC)c(OC)cc32)cc1 | -
COc1ccc(CNC(=O)CCS(=O)(=O)c2cc(Br)cc3c2N(C(C)=O)C(C)C3)cc1 (stereo unspecified) | -
Cc1cc(N2CCCCC2)nc2ccc(NC(=O)c3ccc(F)cc3)cc12 | -
O=C1CCN(C(=O)c2ccco2)CCCC(C(=O)NCc2ccccc2)CCN1 (stereo unspecified) | -
Cc1cccc(N(C)c2nc3ccccc3c3nnc(C)n23)c1 | 0.45µM
CCc1ccccc1NC(=O)c1ccc2c(c1)c(C)c(C)n2Cc1ccccc1 | 11.2µM
